Results: PubChem BioAssay
The source made the active and inactive calls.

Legend:
[1] = A549 cell viability effects, profiling panel, calcein-AM fluorescence, 48 h, basal (AID 1162); conditions: higher = more signal
[2] = adipocyte viability effects, profiling panel, cell-based, 3T3-L1 adipocytes, calcein-AM fluorescence, 48 h, basal (AID 1163); conditions: 3T3-L1 adipocytes viability, higher = more signal
[3] = HepG2 cell viability effects, profiling panel, calcein-AM fluorescence, 48 h, basal (AID 1164); conditions: higher = more signal
[4] = MM1S cell viability effects, profiling panel, calcein-AM fluorescence, 48 h, basal (AID 1165); conditions: higher = more signal;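 note: viability of MM1S multiple myeloma cells under basal unstimulated conditions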
[5] = basal RPMI8226 viability, no added stimulus, profiling panel, cell-based, calcein-AM fluorescence, 48 h, PK04 Diversity Set (AID 1166); conditions: RPMI8226 myeloma viability, higher = more signal;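 note: cells grown under basal conditions without added stimulus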
[6] = basal HepG2 mitochondrial membrane potential changes, profiling panel, cell-based, JC-1 fluorescence, 24 h, 100 nL compound (AID 1167); conditions: higher = more signal
[7] = basal 3T3-L1 adipocyte mitochondrial potential changes, profiling panel, cell-based, JC-1 fluorescence, 3T3-L1 adipocytes, 24 h, 100 nL compound (AID 1168); conditions: JC-1 mitochondrial fluorescence, higher = more signal, called active from +8 up or from −8 down
[8] = basal RPMI8226 mitochondrial membrane potential changes, profiling panel, cell-based, JC-1 fluorescence, 24 h, 100 nL compound (AID 1169); conditions: RPMI8226 myeloma, JC-1 mitochondrial potential fluorescence, higher = more signal
[9] = basal MM1S mitochondrial membrane potential changes, profiling panel, cell-based, JC-1 fluorescence, 24 h, 100 nL compound (AID 1170); conditions: higher = more signal
[10] = A549 lung cancer cell viability effects, profiling panel, resazurin fluorescence, 24 h, PK04 Diversity Set (AID 1171); conditions: higher = more signal, called active from +8 up or from −8 down
Note: test concentration not given here.

Row | Compound | z-score [1] | z-score [2] | z-score [3] | z-score [4] | z-score [5] | z-score [6] | z-score [7] | z-score [8] | z-score [9] | z-score [10]
1 | CCCC=C(CCC)[C@@H](NC(=O)Cc1ccccc1)c1ccc(C(=O)OC)cc1 | -0.988 | -0.735 | -0.512 | -2.42 | -0.513 | -1.59 | -1.7 (inactive) | -0.566 | -2.09 | -0.712 (inactive)
2 | COCCOC(=O)N1C(=O)[C@@]2(c3cc(C#CCNC(N)=O)ccc31)[C@H](C(=O)N1CCCCCCC1)[C@H]1C(=O)O[C@H](c3ccccc3)[C@H](c3ccccc3)N1[C@@H]2c1ccc(OCCO)cc1 | 0.626 | 0.636 | 1.46 | 0.246 | 1.01 | -1.47 | -2.15 (inactive) | -0.764 | -1.75 | -0.619 (inactive)
3 | COc1cc2c(cc1OC)CN(C(=O)[C@@H]1[C@H]3C(=O)O[C@H](c4ccccc4)[C@H](c4ccccc4)N3[C@H](c3ccc(OCCO)cc3)[C@@]13C(=O)Nc1ccc(C#CCCO)cc13)CC2 | -0.433 | 1.06 | -0.857 | -0.369 | -0.987 | -1.56 | 1 (inactive) | -0.862 | -1.04 | 0.519 (inactive)
4 | CC(C)CNC(=O)[C@@]1(C)c2ccccc2C(=O)N(Cc2ccccc2)[C@H]1c1ccc(CO)cc1 | -0.151 | -0.751 | -0.323 | -0.408 | 0.0402 | 0.164 | -0.491 (inactive) | 0.0136 | -0.216 | 0.407 (inactive)
5 | CC(C)(C)OC(=O)CC[C@]1(C(=O)N2CCCCC2)N=C(c2ccc(OCCCO)cc2)O[C@H]1c1ccccc1CN=[N+]=[N-] | 1.1 | 0.876 | 1.58 | -2.99 | -2.01 | 2.46 | 0.67 (inactive) | -0.983 | 0.358 | -1.35 (inactive)
6 | COC(=O)[C@]1(Cc2ccccc2CN=[N+]=[N-])N=C(c2ccc(OCCCO)cc2)O[C@@H]1c1ccccc1 | -3.05 | 0.371 | -4.37 | -3.58 | -3.96 | -1.05 | 0.199 (inactive) | -1.05 | -2.7 | -2.91 (inactive)
7 | COCCOC(=O)N1C(=O)[C@@]2(c3cc(C#Cc4ccc(OC)cc4)ccc31)[C@H](C(=O)N1CCc3cc(OC)c(OC)cc3C1)[C@H]1C(=O)O[C@H](c3ccccc3)[C@H](c3ccccc3)N1[C@@H]2c1ccc(O)cc1 | -0.0326 | 0.376 | 0.97 | 0.175 | -0.393 | -0.177 | 0.302 (inactive) | -0.185 | 0.516 | 0.361 (inactive)
8 | CCN(CC)c1ccc(N2CC=CC34O[C@@H]5/C=C\CCCOC(=O)C5[C@H]3C(=O)N(CCCCCCO)[C@@H]4C2=O)cc1 (stereo not given in full) | 0.626 | 0.554 | 1.24 | 0.0885 | 0.0026 | 1.09 | 0.587 (inactive) | -0.25 | 0.0342 | 0.0444 (inactive)
9 | O=C1OCCC=C[C@H]2OC34C=CCN(Cn5nnc6ccccc65)C(=O)[C@H]3N(CCCCCO)C(=O)[C@@H]4C12 (stereo not given in full) | -0.0295 | 0.43 | 0.293 | 1.75 | 0.723 | 0.742 | 0.117 (inactive) | 0.0919 | -1.19 | -0.605 (inactive)
10 | C[C@@H]1ON(c2ccccc2)[C@H](c2ccccc2)[C@H]1C(=O)N1C(=O)OC[C@H]1Cc1ccccc1 | -0.245 | 0.701 | -0.0596 | -1.4 | -0.0681 | 1.38 | 0.00493 (inactive) | -0.137 | -0.645 | 1.38 (inactive)
11 | CCCC=C(CCC)[C@@H](NS(=O)(=O)CC)c1ccccc1 | -2.33 | -0.924 | -1.71 | -2.83 | -3.64 | -2.68 | -0.517 (inactive) | -0.889 | -0.177 | 0.677 (inactive)
12 | CC1C=C(CCCO)C=C(C(=O)OCCS(C)(=O)=O)C(C(=O)OCCS(C)(=O)=O)=CN1Cc1cccc(OC(F)(F)F)c1 (stereo not given) | 0.114 | 0.606 | 1.23 | -0.289 | -0.226 | 1.27 | -0.63 (inactive) | 0.186 | -0.0273 | -0.0746 (inactive)
13 | C=CCN1C(=O)[C@@]2(O[C@@H](CCn3cc([C@H](O)c4ccccc4)nn3)[C@H]([Si](C)(C)c3ccc(OC)cc3)[C@H]2C)c2cc(NC(=O)c3ccc(OC)cc3)ccc21 | -0.219 | -0.143 | -0.671 | -1.84 | -1.69 | -0.117 | -1.06 (inactive) | -0.991 | -0.641 | -2.43 (inactive)
14 | COc1ccc([Si](C)(C)[C@@H]2[C@@H](CCO)O[C@]3(C(=O)N(Cc4cccc(N5C(=O)COc6ccccc65)c4)c4ccccc43)[C@H]2C)cc1 | -2.03 | 0.574 | -4.17 | -2.95 | -4.16 | -0.527 | 0.351 (inactive) | -1.09 | -1.7 | -2.6 (inactive)
15 | C=CCNC(=O)[C@H]1[C@@H]2C(=O)O[C@@H](c3ccccc3)[C@@H](c3ccccc3)N2[C@@H](c2ccc(O)cc2)[C@]12C(=O)N(C(=O)OCCOC)c1ccc(C#CC3(O)CCCCCC3)cc12 | 0.904 | 0.76 | 2.26 | -1.2 | -3.53 | -1.84 | 0.509 (inactive) | -0.713 | -0.808 | -0.316 (inactive)
16 | COc1cc2c(cc1OC)CN(C(=O)[C@@H]1[C@H]3C(=O)O[C@H](c4ccccc4)[C@H](c4ccccc4)N3[C@H](c3ccc(O)cc3)[C@@]13C(=O)Nc1ccc(C#CCNC(N)=O)cc13)CC2 | 0.434 | 0.0878 | -0.659 | 0.454 | -0.375 | -1.55 | -0.628 (inactive) | -0.0414 | -0.375 | 0.795 (inactive)
